# Assays:
# Conditions in all cases: concentration: 1 μM,replicates: in singlicate; n = 1
# PIK3C2G = test system: PIK3C2G
# PIK3CA = test system: PIK3CA
# PIK3CB = test system: PIK3CB
# PIK3CD = test system: PIK3CD
# PIK3CG = test system: PIK3CG
# PIK4CB = test system: T1, PIK4CB
# T1 construct: gene PI4KB
# PIKFYVE = test system: PIKFYVE
# PIM1 = test system: PIM1
# PIM2 = test system: PIM2
# PIM3 = test system: PIM3
# PIP5K1A = test system: PIP5K1A
# PIP5K1C = test system: PIP5K1C
# PIP5K2B = test system: PIP5K2B
# PIP5K2C = test system: T2, PIP5K2C
# T2 construct: gene PIP4K2C
# PKAC-alpha = test system: T3, PKAC-alpha
# T3 construct: gene PRKACA
# PKAC-beta = test system: T4, PKAC-beta
# T4 construct: gene PRKACB
# PKMYT1 = test system: PKMYT1
# PKN1 = test system: PKN1
# PKN2 = test system: PKN2
# PLK1 = test system: PLK1
# 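Note: KINOMEscan kinase panel screen.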
Compound,%Inh (PIK3C2G) [%],%Inh (PIK3CA) [%],%Inh (PIK3CB) [%],%Inh (PIK3CD) [%],%Inh (PIK3CG) [%],%Inh (PIK4CB) [%],%Inh (PIKFYVE) [%],%Inh (PIM1) [%],%Inh (PIM2) [%],%Inh (PIM3) [%],%Inh (PIP5K1A) [%],%Inh (PIP5K1C) [%],%Inh (PIP5K2B) [%],%Inh (PIP5K2C) [%],%Inh (PKAC-alpha) [%],%Inh (PKAC-beta) [%],%Inh (PKMYT1) [%],%Inh (PKN1) [%],%Inh (PKN2) [%],%Inh (PLK1) [%]
Cn1ccc2ncnc(Oc3ccc(NC(=O)Nc4cccc(C(F)(F)F)c4)c(Cl)c3)c21,5,0,19,0,0,0,29,12,1,15,0,48,2,0,0,0,0,0,0,0
O=C(NOCC1CC1)c1cc(Br)c(F)c(F)c1Nc1ccc(I)cc1Cl,0,0,0,0,0,0,41,0,9,1,4,43,4,36,9,0,0,9,0,0
O=C(Nc1ccccc1)c1cccc(Oc2ccc3nccn3n2)c1,6,0,0,11,0,68,0,0,5,0,0,23,15,14,5,0,0,26,29,36
COC(=O)c1cccc(NC(=O)NC2CCN(c3ccnc(Nc4cc(OC)c(OC)c(OC)c4)n3)C2)c1 (stereo not drawn) [GSK1379767],0,0,9,35,21,47,28,17,0,0,22,64,10,90.7,0,0,6,7,0,8
O=C(Nc1cccc(Oc2ccc3nccn3n2)c1)Nc1cccc(C(F)(F)F)c1,0,0,0,5,18,0,0,0,10,0,6,37,14,35,66,63,0,0,31,38
CC(C)c1nc(-c2cccc(NS(=O)(=O)c3ccccc3)c2)c(-c2ccnc(Nc3ccc4c(c3)CN(C)CC4)n2)s1 [GSK1649598],0,10,11,25,4,33,56,28,0,18,0,0,20,65,0,0,0,43,0,0
Cn1ccc2ncnc(Oc3ccc(NC(=O)Nc4cccc(C(F)(F)F)c4)c(F)c3)c21,0,0,0,0,0,0,13,19,0,8,0,17,0,0,0,34,2,0,16,0
Cc1ccn2nc(-c3ccc(F)cc3)c(-c3ccncc3)c2c1.Cl [GW457859],20,0,0,1,1,0,54,16,0,0,54,81,15,26,29,13,0,0,0,0
C[C@@H]1CCN(C(=O)N2CCCC2)C[C@@H]1N(C)c1ncnc2[nH]ccc12,0,2,26,2,14,7,3,0,0,0,8,0,0,0,0,0,0,86,48,0
C[C@@H]1CNc2c(sc3ccc4nc(-c5ccc(O)cc5)ccc4c23)C(=O)N1,28,5,34,39,11,0,18,37,93.7,72,3,18,78,13,4,5,2,0,16,0
C[C@@H]1CNc2c(sc3ccc4nc(-c5ccncc5)ccc4c23)C(=O)N1,2,0,0,0,0,0,52,44,69,93.1,30,11,0,0,0,27,7,7,15,0
Cn1ccc2ncnc(Oc3ccc(NC(=O)Nc4cnn(C(C)(C)C)c4)c(Cl)c3)c21,8,10,0,14,7,0,0,0,7,0,17,3,100,0,0,3,0,0,3,0
Cn1ccc2ncnc(Oc3ccc(NC(=O)Nc4ccnc(C(F)(F)F)c4)c(Cl)c3)c21,13,0,0,0,0,0,7,5,3,0,13,0,15,0,0,0,3,0,0,0
Cc1cccc2c(-c3ccncc3)c(-c3ccc(F)cc3)nn12.Cl [GW461487],0,0,0,0,0,0,0,18,0,0,13,35,10,0,0,0,9,0,0,0
CSc1nccc(-c2c(-c3ccc(F)cc3)ncn2CCCN2CCOCC2)n1.Cl [SB-217146],0,17,0,0,0,5,14,35,0,9,0,0,0,0,14,19,0,0,0,33
CCn1c(-c2nonc2N)nc2cncc(CNC3CCNCC3)c21.Cl [SB-747651],0,0,0,2,0,15,0,93.4,81,80,0,25,0,22,85,83,3,39,0,0
NC(=O)c1ccc(-c2cc3ncnc(SCC(=O)O)c3s2)cc1,20,0,15,0,0,0,42,7,22,22,0,93,6,72,0,0,0,0,4,0

Compound,%Inh (PIK3C2G) [%],%Inh (PIK3CA) [%],%Inh (PIK3CB) [%],%Inh (PIK3CD) [%],%Inh (PIK3CG) [%],%Inh (PIK4CB) [%],%Inh (PIKFYVE) [%],%Inh (PIM1) [%],%Inh (PIM2) [%],%Inh (PIM3) [%],%Inh (PIP5K1A) [%],%Inh (PIP5K1C) [%],%Inh (PIP5K2B) [%],%Inh (PIP5K2C) [%],%Inh (PKAC-alpha) [%],%Inh (PKAC-beta) [%],%Inh (PKMYT1) [%],%Inh (PKN1) [%],%Inh (PKN2) [%],%Inh (PLK1) [%]
O=C(Nc1ccc(Oc2ccc3nc(NC(=O)C4CC4)cn3n2)c(F)c1)c1cccn(-c2ccccc2)c1=O,0,0,0,0,0,0,4,5,8,0,1,22,22,76,0,56,0,0,48,0
CC(=O)Nc1nc2cnc(Nc3cc(NC(=O)c4cccc(CC(C)(C)C#N)c4)ccc3C)nc2s1,60,11,66,54,8,27,0,16,8,22,0,4,33,53,13,0,20,21,0,7
O=c1[nH]cc(-c2ccc(O)cc2)c2sc(-c3ccncc3)cc12 [GSK1033723],20,0,13,39,7,0,0,0,13,0,0,65,19,27,0,0,8,0,0,13
Cc1ccc2c(-c3ccnc(Nc4ccc(C(F)(F)F)cc4)n3)cnn2n1 [GW819776],0,2,0,0,48,33,23,10,0,0,15,0,0,82,14,20,0,0,0,25
N#Cc1cccc(C(=O)NC2CCN(c3ccnc(Nc4ccc(F)cc4)n3)C2)c1 (stereo not drawn) [GSK1379708],0,0,0,0,0,0,0,0,0,0,0,37,0,21,9,0,0,14,0,0
COC(=O)c1cccc(NC(=O)NC2CCN(c3ccnc(NCc4ccc(F)cc4)n3)CC2)c1 [GSK1379860],0,0,0,61,0,0,57,0,0,0,0,20,19,2,0,0,0,32,0,0
Cn1ccc2ncnc(Oc3ccc(NC(=O)Nc4cc(C(C)(C)C)on4)c(Cl)c3)c21,48,5,8,12,4,0,19,1,0,11,14,0,38,0,0,0,0,0,0,0
CC(=O)Nc1ccc(-c2cc3ncnc(SCC(=O)O)c3s2)cc1,0,0,26,5,1,0,38,10,48,22,0,70,0,46,0,0,25,12,5,0
COc1cccc(C2=C(Nc3cccc(Cl)c3)C(=O)NC2=O)c1 [SB-341556],0,1,0,0,0,10,0,9,0,0,0,23,0,28,0,0,0,5,0,0
Cc1nnc(-c2ccc3occ(-c4ccc(S(C)=O)cc4)c3n2)o1 (stereo not drawn),0,0,8,0,0,0,0,0,3,4,9,10,0,43,0,0,64,0,0,0
Cl.c1ccc(Oc2ccc(Nc3ccnc4cc(-c5ccc(CN6CCNCC6)o5)ccc34)cc2)nc1 [GW567142],0,0,0,0,10,0,0,0,0,2,0,34,0,23,0,0,0,10,0,22
Cc1ccc(CC(=O)N2CCc3cc(-c4cn(C)c5ncnc(N)c45)ccc32)cc1 [GSK2634758],4,0,0,36,0,0,1,0,0,0,33,57,32,17,0,0,4,0,16,7
O=C(NCC1CC1)c1ccc(-c2cc(C(=O)NC3CC3)ccc2F)cc1 [GW810445],0,0,0,0,0,0,6,9,0,0,54,0,0,22,7,0,0,0,0,6
Cc1ccc(C(=O)Nc2ccc(Oc3ccc4nc(NC(=O)C5CC5)cn4c3)c(F)c2)c(=O)n1-c1ccccc1,0,0,0,0,0,0,14,1,0,0,26,44,34,77,0,26,0,0,0,2
Cn1cc(-c2cccc3c(N)c(C(N)=O)nnc23)cn1,26,0,0,20,18,16,0,0,0,0,0,5,0,7,0,16,9,0,23,14
Cl.Nc1n[nH]c2cc(-c3ccccn3)ccc12 [GSK2189892],0,0,0,0,0,0,0,0,0,0,0,25,7,7,0,0,0,10,0,0

# — PMC5540273 (PLoS ONE, 2017)
